Assay in all cases: NCI-60 one-dose screen, 48 h (100 = growth as untreated, 0 = no growth, -100 = all killed)
One assay deals with HCT-15 colon. The settings on record: 10 µM unless noted.
Another assay relates to HT29 colon. The settings on record: 10 µM unless noted.
For another assay, the system named is SNB-75 CNS. To be noted: 10 µM unless noted.
The next assay concerns SNB-19 CNS. The settings on record: 10 µM unless noted.
In a further assay the test system is U251 CNS. The settings on record: 10 µM unless noted.
The subject of another assay is PC-3 prostate. To be noted: 10 µM unless noted.
Another assay concerns SK-MEL-5 melanoma. To be noted: 10 µM unless noted.
A further assay concerns UACC-62 melanoma. To be noted: 10 µM unless noted.
A further assay relates to LOX IMVI melanoma. The settings on record: 10 µM.
For another assay, the system named is SK-MEL-28 melanoma. The settings on record: 10 µM unless noted.
Another assay concerns SK-MEL-2 melanoma. To be noted: 10 µM unless noted.
Another assay relates to EKVX NSCLC. The settings on record: 10 µM unless noted.
The next assay deals with SN12C renal. To be noted: 10 µM unless noted.
The test system of another assay is UO-31 renal. The settings on record: 10 µM unless noted.
Another assay concerns TK-10 renal. To be noted: 10 µM unless noted.
Another assay concerns ACHN renal. To be noted: 10 µM unless noted.
For another assay, the system named is CAKI-1 renal. The settings on record: 10 µM unless noted.
A further assay has as its system A498 renal. To be noted: 10 µM unless noted.
In a further assay the test system is CCRF-CEM leukemia. The settings on record: 10 µM unless noted.
In another assay the test system is MOLT-4 leukemia. To be noted: 10 µM unless noted.

This is part of a sample that, as a whole, favours compounds with a hit. Of some 83,000 tested, about 20% had one in any assay.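 How to read the values: 0–100, growth inhibition (40 = 60% inhibited); 0, no net growth; -100 to 0, cell death (-40 = 40% of starting cells died; -100 = all dead).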 A number with no mark means an inactive call. Calls of active or inactive are those of the source. How the source made its calls: active means growth percent below 10; inactive means the rest.

As for `Cc1ccc(C(=O)C(c2c[nH]c3ccccc23)c2c[nH]c3ccccc23)cc1`, the growth in the assay on HCT-15 colon was -15.3% (active); in the assay on HT29 colon it was -26.1% (active); with SNB-75 CNS, 70.1%; in the assay with SNB-19 CNS, 87.4%; with U251 CNS it was 21.6%; with PC-3 prostate, 17.1%. For the same compound, the growth with SK-MEL-5 melanoma was 83%; in the assay on UACC-62 melanoma it was 51.2%; in the assay with LOX IMVI melanoma, -78.5% (active); in the assay on SK-MEL-28 melanoma it was 19.7%; in the assay with SK-MEL-2 melanoma it was 72.4%; in the assay on EKVX NSCLC, 56.5%. Also, the growth in the assay on SN12C renal is -12.8% (active); in the assay with UO-31 renal it was 26.4%; with TK-10 renal it was 111%; in the assay with ACHN renal, 17.9%; with CAKI-1 renal, 18.7%; with A498 renal it was 108%. For the same compound, the growth was 5.91% (active) in the assay on CCRF-CEM leukemia and 5.7% (active) in the assay on MOLT-4 leukemia.

For the compound `COc1ccc(CCC2c3c(cc4c(c3OC)OCO4)CCN2C)cc1` (stereo not given), the growth in the assay with HCT-15 colon was -16.4% (active); with HT29 colon, -45.6% (active); in the assay with SNB-75 CNS, 2.42% (active); in the assay on SNB-19 CNS, -2.75% (active); in the assay with U251 CNS it was -90.4% (active); with PC-3 prostate, 3.75% (active). For the same compound, the growth with SK-MEL-5 melanoma was -98.9% (active); with UACC-62 melanoma, -95.7% (active); in the assay on LOX IMVI melanoma, -100% (active); in the assay with SK-MEL-28 melanoma it was -98.3% (active); with SK-MEL-2 melanoma, -62.7% (active); in the assay with EKVX NSCLC it was -17.3% (active). Besides, the growth is -18.6% (active) in the assay on SN12C renal; -21.9% (active) in the assay with UO-31 renal; -14.7% (active) in the assay on TK-10 renal; -16.5% (active) with ACHN renal; 0.732% (active) in the assay with CAKI-1 renal; 13.2% with A498 renal. Also, the growth in the assay with CCRF-CEM leukemia was 4.55% (active); with MOLT-4 leukemia, -4.81% (active).

As for `COc1cc(-c2nc3ccc(C)cc3[nH]2)ccc1OCc1nnc(-c2ccc(Br)cc2)o1`, the growth with HCT-15 colon is 19.2%; in the assay with HT29 colon, -53.7% (active); in the assay on SNB-75 CNS, 85.7%; with SNB-19 CNS, 57.7%; with U251 CNS, 5.13% (active); in the assay with PC-3 prostate, 27.9%. Besides, the growth in the assay with SK-MEL-5 melanoma is 20.2%; in the assay with UACC-62 melanoma, 19.9%; with LOX IMVI melanoma it was 77.1%; with SK-MEL-28 melanoma, 27.1%; in the assay with SK-MEL-2 melanoma, 83%; in the assay with EKVX NSCLC it was 42.7%. Moreover, the growth was 36.2% with SN12C renal; 43% in the assay with UO-31 renal; 33.2% in the assay with TK-10 renal; 55.9% with ACHN renal; 44.6% in the assay on CAKI-1 renal; 89.3% in the assay with A498 renal. The values for the growth with CCRF-CEM leukemia and with MOLT-4 leukemia were 26.4% and 25%, respectively.

Regarding `CCCCCCn1c(O)c(N=Nc2nc(-c3cc4ccccc4oc3=O)cs2)c2ccccc21`, the growth in the assay on HCT-15 colon is 36.7%; with HT29 colon, -39.7% (active); in the assay with SNB-75 CNS, 81.4%; in the assay on SNB-19 CNS, 40%; in the assay with U251 CNS, -57.5% (active); in the assay with PC-3 prostate, -2.73% (active). Also, the growth with SK-MEL-5 melanoma is -64.8% (active); in the assay on UACC-62 melanoma, -2.7% (active); with LOX IMVI melanoma, -63.9% (active); with SK-MEL-28 melanoma, -39.3% (active); in the assay on SK-MEL-2 melanoma, 79.7%; in the assay on EKVX NSCLC, 1.67% (active). Further, the growth is 63.8% with SN12C renal; 75.1% in the assay on UO-31 renal; 90.4% with TK-10 renal; 81.4% in the assay on ACHN renal; 58.9% with CAKI-1 renal; 88% in the assay with A498 renal. The growth is 5.68% (active) with CCRF-CEM leukemia and 23.4% with MOLT-4 leukemia.

Consider `C#CCOc1cc(N(CC)CC)ccc1C(C(=O)NC(C)(C)C)N(C(=O)C1CCc2cc(F)ccc2O1)c1ccc(F)c(Cl)c1` (stereo not given), for which the growth with HCT-15 colon is 51.1%; with HT29 colon, 79%; in the assay with SNB-75 CNS it was 59%; in the assay on SNB-19 CNS it was 60.5%; in the assay on U251 CNS it was 45.1%; with PC-3 prostate it was 25.7%. In addition, the growth in the assay with SK-MEL-5 melanoma was 61.1%; in the assay with UACC-62 melanoma it was 45.8%; in the assay with LOX IMVI melanoma it was 52.9%; in the assay on SK-MEL-28 melanoma, 75.5%; with SK-MEL-2 melanoma it was -6.45% (active); with EKVX NSCLC, 54.4%. In addition, the growth with SN12C renal was 55.8%; with UO-31 renal, 47.2%; in the assay with TK-10 renal, 85.2%; in the assay on ACHN renal it was 61.6%; in the assay with CAKI-1 renal, 41.1%; in the assay with A498 renal it was 73%. For the same compound, the growth in the assay on CCRF-CEM leukemia is 52.8%; in the assay on MOLT-4 leukemia, 21.2%.

In the case of `CC1[C@H]2[C@H](C[C@H]3[C@@H]4CC=C5c6sc(Nc7ccccc7F)nc6CC[C@]5(C)[C@H]4CC[C@@]32C)O[C@]12CC[C@@H](C)CO2` (stereo not given in full), the growth is -80% (active) in the assay on HCT-15 colon; -79.3% (active) with HT29 colon; -55.6% (active) in the assay with SNB-75 CNS; -37.5% (active) with SNB-19 CNS; -88.2% (active) in the assay on U251 CNS; -47.2% (active) with PC-3 prostate. Moreover, the growth in the assay with SK-MEL-5 melanoma was -58.1% (active); in the assay with UACC-62 melanoma it was -70.8% (active); in the assay with LOX IMVI melanoma it was -90.4% (active); in the assay on SK-MEL-28 melanoma, -97.1% (active); in the assay on SK-MEL-2 melanoma it was -83% (active); in the assay on EKVX NSCLC it was -52.5% (active). Besides, the growth is -69.4% (active) in the assay on SN12C renal; -93.1% (active) in the assay on UO-31 renal; -60.2% (active) with TK-10 renal; -75.4% (active) in the assay with ACHN renal; -82.2% (active) in the assay on CAKI-1 renal; 17.5% in the assay with A498 renal. For the same compound, the growth in the assay on CCRF-CEM leukemia is -21.5% (active); with MOLT-4 leukemia it was -16.2% (active).

In the case of `O=C(NN1C(=O)/C(=C/C=C/c2ccc([N+](=O)[O-])o2)SC1=S)c1ccc(Cl)cc1`, the growth with HCT-15 colon was -75.6% (active); with HT29 colon, -76.4% (active); with SNB-75 CNS it was -93.4% (active); with SNB-19 CNS, -100% (active); in the assay with U251 CNS it was -97.4% (active); in the assay with PC-3 prostate, -34.7% (active). Moreover, the growth was -100% (active) with SK-MEL-5 melanoma; -100% (active) in the assay on UACC-62 melanoma; -97.3% (active) with LOX IMVI melanoma; -99.7% (active) with SK-MEL-28 melanoma; -90.8% (active) in the assay with SK-MEL-2 melanoma; -97.4% (active) with EKVX NSCLC. The growth with SN12C renal was -98.6% (active); in the assay with UO-31 renal it was -100% (active); in the assay with TK-10 renal it was -99% (active); in the assay with ACHN renal, -100% (active); in the assay on CAKI-1 renal, -100% (active); in the assay with A498 renal it was -93.7% (active). The growth in the assay on CCRF-CEM leukemia is -14.7% (active); in the assay on MOLT-4 leukemia it was 2.15% (active).

For `O=C(Nc1ccccc1)N1CCN(c2cc(-c3cn(-c4ccccc4)nc3-c3cccc(O)c3)ccn2)CC1`, the growth was 21.4% in the assay with HCT-15 colon; 75.8% with HT29 colon; 101% in the assay with SNB-75 CNS; 81.9% with SNB-19 CNS; 63% with U251 CNS; 43% in the assay with PC-3 prostate. Further, the growth with SK-MEL-5 melanoma was 40%; in the assay with UACC-62 melanoma it was 50.4%; in the assay with LOX IMVI melanoma, 69.1%; with SK-MEL-28 melanoma, 73.2%; with SK-MEL-2 melanoma, 57.4%; with EKVX NSCLC it was 77.1%. For the same compound, the growth is 88.8% in the assay with SN12C renal; 55.1% in the assay on UO-31 renal; 129% in the assay on TK-10 renal; 81.7% in the assay with ACHN renal; 70.3% with CAKI-1 renal; 103% with A498 renal. For the same compound, the growth was 36.8% in the assay with CCRF-CEM leukemia and 33% with MOLT-4 leukemia.
